# Laboratory results published in PubChem BioAssay (Tox21).
# Records with an inconclusive call do not appear. Unmarked numbers belong to inactive results. Calls of active or inactive are those of the source. The call rests on the fitted dose curve; in most records, active means well fitted cell-killing curve with a large enough effect in the repeat runs; inconclusive means weak or mixed curves, or effect the other way; inactive means flat fitted curve, though single readings scatter.
# Experiment: qHTS RealTime-Glo MT Cell Viability Assay in HEK293 cells - 8 hour (AID 1224887); further: nearly all actives have a fitted effect of over 50% in size; on activity change, negative = cytotoxicity: top concentration of the series differs between compounds
# Settings: RealTime-Glo luminescence; series mostly up to 76.8 µM; activity change, negative = cytotoxicity: at the top concentration
# Procedure, shortened: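 Viable HEK293 cells reduce a cell-permeant prosubstrate; the product diffuses out and is consumed by NanoLuc in the medium to give light. Compounds went in after a 5 h incubation and plates were read over the treatment course.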
# On the % scale 0 is the no-effect control and ±100 the full control effect; potency means the concentration at half of the fitted maximal effect.
Compound,"activity change, negative = cytotoxicity",Potency
O=C(O)c1ccccc1S,7.74% [at 35.3 µM],
NC(=O)CCCCC1CCSS1 (stereo not drawn),2.2% [at 35.3 µM],
CCN(CC)C(=O)c1ccc(O)c(OC)c1,0.776% [at 35.3 µM],
CC(C)COC(=O)c1ccccc1O,3.23%,
C1C2OC2C2C1C1CC2C2OC12 (stereo not drawn),4.53%,
CC12CCC(CC1=O)C2(C)C (stereo not drawn),-4.96%,
CCCc1ccccc1O,2.27%,
Nc1ncnc2c1ncn2Cc1c(F)cccc1Cl,-1.7% [at 35.3 µM],
Fc1ccccc1-c1ccccc1,-29.4%,
CN(C)C(=O)C(CCN1CCC(O)(c2ccc(Cl)cc2)CC1)(c1ccccc1)c1ccccc1,,12 µM (active)
CN1[C@@H]2CC[C@H]1CC(NC(=O)n1c(=O)[nH]c3ccccc31)C2 (stereo partly drawn),-6.24% [at 35.3 µM],
COC(=O)[C@H]1[C@H]2C[C@@H]3c4[nH]c5cc(OC)ccc5c4CCN3C[C@H]2C[C@@H](OC(=O)COc2ccc(OC)cc2)[C@@H]1OC,-10.2% [at 35.3 µM],
C=C(C)[C@@H]1CCC2=CC(=O)C[C@@H](C)[C@]2(C)C1,6.25%,
Cc1nc(-c2ccc(OCC(C)C)c(C#N)c2)sc1C(=O)O,2.38% [at 35.3 µM],
[O-][N+](=Nc1ccccc1)c1ccccc1,-16.1%,
c1ccc(CCCc2ccccn2)cc1,-1.88%,
CC(C)CCOC(=O)CC(C)C,22%,
Cc1ccccc1C(=O)O,0.134%,
CCCCCCCCCCCCCCCCCCOCC(O)CO (stereo not drawn),-9.24% [at 35.3 µM],

Compound,"activity change, negative = cytotoxicity",Potency
C=C(C)C(=O)NCCC[N+](C)(C)C,-0.188%,
CCCCc1ccc2cccc(S(=O)(=O)O)c2c1,12.2%,
NC(=O)c1ncn([C@@H]2O[C@H](CO)[C@@H](O)[C@H]2O)c1O,7.03% [at 35.3 µM],
C[C@H]1O[C@@H](n2cc(F)c(=O)[nH]c2=O)[C@H](O)[C@@H]1O,12.6% [at 35.3 µM],
CCCCOCC(C)OCC(C)O (stereo not drawn),-2.56%,
NC(=O)Nc1nc2ccccc2[nH]1,-2.73%,
CC(C)c1cccc(C(C)C)c1N,1.44%,
NC(N)=NS(=O)(=O)c1ccc(N)cc1,-6.81% [at 35.3 µM],
CC(C)(C)CC(C)(C)N,7.85%,
CC/C=C\CCCCO,1.78%,
CCO[Si](C)(OCC)OCC,9.3%,
COc1cc(CCC(C)=O)ccc1O,8.61%,
CC1(C)SC(C)(C)SC(C)(C)S1,-16.7%,
Nc1nc(F)nc2c1ncn2[C@@H]1O[C@H](CO)[C@@H](O)[C@@H]1O,-3.39% [at 35.3 µM],
C=C(C)C(=O)NCCCN(C)C,-1.64%,
CC1=CC(C)C(C=O)C(C)C1 (stereo not drawn),13.7%,
O=C(O)Cc1cc(I)c(Oc2cc(I)c(O)c(I)c2)c(I)c1,3.62% [at 35.3 µM],
CC1CCN(CCCC(=O)c2ccc(F)cc2)CC1,4.93% [at 35.3 µM],
COc1cccc(Br)c1,-2.24%,
